# The campaign covered roughly 200,000 compounds. About 18,000 (9%) were called active. For the sample, actives were picked, then their nearest neighbours and some compounds at random. A number with no mark means an inactive call. No stated cut-off is given here; in the data, active means inhibition above about 50%; inactive means the rest.
# Test: Leishmania major promastigote growth inhibition, primary screen (AID 1063);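 further: promastigotes grown with compound for 44 hours at 28 °C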
# Settings: Leishmania major promastigotes, resazurin fluorescence viability; at 10 µM; hits give high values
row,Compound,inhibition
1,COc1cccc(/C=C/c2ccc3ccccc3n2)c1OC(C)=O,75.8% (active)
2,COC(=O)c1cccc(N(C(=O)c2ccco2)C(C(=O)NC2CCCC2)c2ccco2)c1 (stereo not given),51.8% (active)
3,O=C(N/N=C/c1sc(N2CCCCC2)nc1-c1cccs1)c1cccnc1,66.3% (active)
4,O=C(CN1C(=O)/C(=C\c2ccc(C(F)(F)F)cc2)Sc2ccccc21)NCc1ccco1,95.1% (active)
5,CN(C(=O)CSc1nc(C2CC2)nc2ccccc12)c1nc(-c2ccccc2)cs1,54.6% (active)
6,Cc1ccc(NC(=O)c2cccnc2C(=O)Nc2ccc(C)cc2)cc1,-1.85%
7,Cc1cc(C)n(-c2ccc3nncn3n2)n1,-5.45%
8,COc1cccc(CC2(CO)CCN(Cc3cnc(-c4cccc(C)c4)nc3)CC2)c1,4.89%
9,CCC(c1nnnn1Cc1ccco1)N(CCc1ccccc1)Cc1cc2ccc(OC)cc2[nH]c1=O (stereo not given),85.7% (active)
10,CCOc1cccc(NC(=O)C2CCCN(S(=O)(=O)c3ccc(OC)cc3)C2)c1 (stereo not given),30.8%
11,CCc1[nH]nc(C(=O)N2CCCC(CNS(=O)(=O)c3cccs3)C2)c1C (stereo not given),-4.31%
12,CC(=O)N/N=C(\C)c1ccc(Br)cc1Br,-4.52%
13,Cc1ccc(/C=N/NC(=O)C(NC(=O)c2ccccc2)c2n[nH]c(=O)c3ccccc23)cc1 (stereo not given),-1.59%
14,CCc1nnc(NC(=O)CSc2nc(SC)ns2)s1,-6.1%
15,Cc1c(NC(=O)CCC2CCCCC2)cc(C(=O)N2CCOCC2)cc1[N+](=O)[O-],-3.89%
16,CC1(C)CN=C(N2CCN(c3ncnc4sc5c(c34)CCCC5)CC2)S1,100% (active)
17,C1CC1Cc1noc(CN2CCN(CC3CC3)CC2)n1,15.8%
18,CN1CCN(c2ccc(NC(=O)c3ccc4c(c3)OCCO4)cc2Cl)CC1,5.5%
19,Cc1cccc(C2=N/C(=C/c3cccs3)C(=O)O2)c1,1.4%
20,CS(=O)(=O)N(Cc1ccccc1Cl)c1ccc(C(=O)NCc2cccnc2)cc1,1.77%
21,CS(=O)(=O)N(CC(=O)N/N=C/c1ccccn1)c1ccc(Oc2ccccc2)cc1,32.9%
22,C/C(=N\NC(=O)c1cc2c(s1)CCC(C)C2)c1cccnc1 (stereo not given),13%
23,Cc1ccccc1OCCC(=O)OCC(=O)NC(C)c1ccccc1 (stereo not given),1.48%
24,Cc1cc(C)cc(C(=O)N(CCc2ccccc2)C2=CC3CCC(C2)N3C)c1 (stereo not given),3.61%

row,Compound,inhibition
1,CC(=O)Nc1ccc(NC(=O)CSc2nnc(COc3ccccc3C)n2CC2CCCO2)cc1 (stereo not given),-3.47%
2,Cc1ccc(Nc2c(F)c(F)c(F)c(F)c2C(=O)O)c(C)c1,-6.66%
3,Cc1nc2ccccc2n1CC(=O)N/N=C/c1cccnc1,-4.45%
4,Cc1ncoc1C(=O)N1CCCC(C(=O)c2ccc3c4c(cccc24)CC3)C1 (stereo not given),5.73%
5,Cc1ccc(NC(=O)OCCNC(=O)c2ccncc2)cc1,0.55%
6,CC(C)NC(=S)Nc1cccc2cnccc12,-1.24%
7,NS(=O)(=O)c1ccc(N2C(=O)C3C4CC(C(Br)C4Br)C3C2=O)cc1 (stereo not given),-1.02%
8,CN(C)/C=C(/C(=O)c1ccc(F)cc1)S(=O)(=O)c1ccc(F)cc1,-1.08%
9,COc1cc(CN2CC(C)CC(C)C2)cc([N+](=O)[O-])c1O (stereo not given),16.2%
10,Cc1ccc(NC(=O)NC2CCCCC2)cc1S(=O)(=O)N1CCOCC1,27.4%
11,O=C(NCCCN1CCOCC1)c1cc(-c2ccc(Cl)cc2)on1,59.5% (active)
12,COc1ccc(CCCc2nnc(SCc3nc4ccccc4c(=O)[nH]3)n2C)cc1,-4.22%
13,O=C(CCS(=O)(=O)Cc1ccccc1)Nc1ccc2c(c1)OCCO2,-2.36%
14,COc1ccc(S(=O)(=O)N(C)CC(=O)N2CCCC2)cc1Cl,-0.12%
15,Cc1ccc(-c2csc(SCC(=O)Nc3cc(C)on3)n2)cc1,-6.88%
16,CC(=O)c1cc(-c2ccccc2)n(CC(=O)NC2CCCCC2)c1C,-2.4%
17,Cc1cc(=O)[nH]c(N/N=C/c2c(C)nn(-c3ccccc3Cl)c2Cl)n1,-2.53%
18,COc1ccc(CCNC(=O)C(=O)NCc2ccccc2C)cc1OC,-0.59%
19,Cc1cc(C)n(CCNCc2c(C(=O)N3C[C@@H](C)O[C@@H](C)C3)nc3ccc(Cl)cn23)n1,-6.81%
20,CC(Nc1nc(N2CCCC2)nc2ccccc12)c1ccccc1 (stereo not given),100% (active)
21,Nc1ccc(OCC(O)C[n+]2ccc(CCS(=O)(=O)[O-])cc2)cc1 (stereo not given),-3.78%
22,NS(=O)(=O)c1ccc(NC(=S)NNC(=O)c2cccs2)cc1,-4.08%
23,COCCCNCCOCCOc1ccc(Cl)cc1Br,91.2% (active)
24,O=[N+]([O-])c1c(NCCO)cc(Sc2nc3ccccc3s2)c2nonc12,61.2% (active)

row,Compound,inhibition
1,CN1CCN(/N=C2/C(=O)Nc3ccc([N+](=O)[O-])cc32)CC1,-2.49%
2,CCCCCC1CCC(c2nnc(SCC(C)=O)o2)CC1 (stereo not given),-9.46%
3,O=C(Nc1ccc(F)cc1)N1CCN(c2ccc(F)cc2)CC1,-0.19%
4,CCOC(=O)c1csc(NC(=O)c2ccc(S(=O)(=O)N3CCCC3)cc2)n1,0.83%
5,O=C(O)c1ccc(N/N=C/c2cn(-c3ccccc3)nc2-c2cccs2)cc1,46.2%
6,CCOC(=O)N1CCN(C(=O)CSc2ccc(Cl)cc2)CC1,-6.22%
7,CSc1ccc(CNCCN2CCOCC2)cc1,67.6% (active)
8,COc1ccc(N2CCN(C(C)=C3C(=O)c4ccccc4C3=O)CC2)cc1,0.6%
9,O=C(Nc1ccc(F)c([N+](=O)[O-])c1)C1CC(=O)N(Cc2ccccc2)C1 (stereo not given),8.12%
10,O=C(CN1C(=O)C2C3CCC(C3)C2C1=O)Oc1ccc2ccccc2c1 (stereo not given),7.23%
11,O=C(CCC(=O)N1CCN(S(=O)(=O)c2ccccc2)CC1)NC1CCCc2ccccc21 (stereo not given),1.14%
12,O=C(NCCCCCCNC(=O)NCc1ccco1)NCc1ccco1,-3.59%
13,COc1ccc(Cl)cc1C(=O)NCC#N,-4%
14,Cc1ccc(NC(=O)O/N=C/c2cccc([N+](=O)[O-])c2)cc1,-3.19%
15,CCNC(=S)NNC(=O)c1ccc2ncccc2c1,-8.24%
16,O=C(C(Cl)Cl)N1CCN(c2ccccn2)CC1,64.4% (active)
17,CCCCn1c(=O)c(C(C)=O)c(O)c2ccccc21,-2.04%
18,COc1cc(/C=C/C2=CC(C)(C)NC(=S)N2)cc(OC)c1OC,0.1%
19,COc1ccc(Cc2n[nH]c(=S)n2NC(=O)Nc2ccc(C)cc2)cc1,-2.58%
20,CCN(CCCCOC(=O)c1ccc(OC)c(OC)c1)C(C)Cc1ccc(OC)cc1 (stereo not given),100% (active)
21,Cn1cnnc1SCC(=O)Nc1ccc(N2CCOCC2)cc1,-5.65%
22,Cc1[nH]n(-c2cccc(Cl)c2)c(=O)c1/C=N/n1c(C)nc2ccccc2c1=O,-15.8%
23,COc1ccc2c(c1OC)C(=O)OC2Nc1nc(-c2ccccc2)cs1 (stereo not given),99.8% (active)
24,CC(=O)c1ccc(NC(=O)CSC(=S)N2CCCC2)cc1,-5.47%

row,Compound,inhibition
1,COc1cccc(NC(=O)NCc2ccc(F)cc2)c1,2.02%
2,CCc1cccc2c(C=C(C#N)C#N)cn(CC(=O)N3CCCCC3)c12,78% (active)
3,O=C(N1CCCCC1)N1CCN(C(=O)N2CCCCC2)CC1,-3.35%
4,CCC(=O)NC(=Nc1nc2ccccc2s1)NC(=O)CC,8.31%
5,O=C1CC(c2cccc(F)c2)C2=C(CCCC2=O)N1 (stereo not given),-5.73%
6,O=C(N/N=C\c1ccc(Br)cc1)c1ccc(Cn2cccn2)o1,1.72%
7,O=[N+]([O-])c1ccc(F)cc1Oc1nc(-c2cccnc2)nc2ccccc12,16.9%
8,CCc1nnc(NC(=O)c2cccc(S(=O)(=O)N(C)c3ccc(OC)cc3)c2)s1,-0.19%
9,CCCOCC(O)CC(CC)C(=O)NNC(=S)Nc1ccccc1 (stereo not given),-2.02%
10,COc1ccc(NC(=O)CN(C)CC(=O)Nc2cccc(C(F)(F)F)c2)cc1,6.17%
11,COC(=O)c1cccnc1NC(=S)NC(C)C,-3.71%
12,C/C(CC1CC(C)(C)OC1=O)=N/Nc1nc(-c2ccccc2)cs1 (stereo not given),55.5% (active)
13,O=C(CSc1ncnc2c1nnn2Cc1ccc(F)cc1)NC1CCCC1,-6.62%
14,O=c1cc(CN2CCN(c3cccc(Cl)c3)CC2)c2cc3c(cc2o1)CCCC3,5.66%
15,c1ccc(C2CCC(N3CCC(N4CCCCC4)CC3)CC2)cc1 (stereo not given),92.2% (active)
16,COc1ccc(-n2nnnc2SCC(=O)NCc2cccs2)cc1,-3.26%
17,CCN(c1ccc2c(c1)OCO2)S(=O)(=O)c1cc(Br)cc2c1N(C(=O)C1CC1)CC2,57% (active)
18,COc1cc(/C=N\NC(=O)CNC(=O)c2cccc([N+](=O)[O-])c2)ccc1O,8.51%
19,COc1cccc(NC(=O)CC(c2ccc(OC(C)C)cc2)c2ccccc2OC)c1 (stereo not given),-2.29%
20,Cc1ccc(S(=O)(=O)/N=C(/Nc2ccc3[nH]c(=O)[nH]c3c2)c2ccccc2)cc1,-4.98%
21,O=C(O)C1C2CC2CN1C(=O)c1ccc(Cl)cc1Cl (stereo not given),-2.09%
22,COCC(C)NC(=O)c1ccc(Cl)c(Cl)c1 (stereo not given),-3.5%
23,CSc1ncnc2sc(C)c(C)c12,-8.93%
